Experimental data from ChEMBL document CHEMBL3433997, “St. Jude Leishmania screening dataset” (2016).

What follows are compounds tested against Glucose transporter (Leishmania mexicana) (UniProt O61059) (assay: ST_JUDE_LEISH: Cytotoxicity at 2uM final concentration against transgenic Leishmania Mexicana promastigotes LmGT2 that are glucose transport deficient and complemented with the L. Mexicana glucose transporter 2. Activity is measured by DNA content using SYBR green in vitro).
Type: functional

Compound	inhibition [%]
CCN(CC)CCN(Cc1ccc(-c2ccc(C(F)(F)F)cc2)cc1)C(=O)c1ccc(-c2ccc(NC(=O)OC)cc2C)cc1	10.1
Cc1cccc(CNc2nc(C)cc(NCCC(=O)NCCOc3ccccc3)n2)c1	-0.13
O=C(Nc1ccc(-c2ccc(-c3nc4cc(C(F)(F)F)ccc4[nH]3)cc2)cc1)Nc1ccc(F)c(F)c1F	-1.44
COc1ccccc1CCNc1nc(C)cc(N[C@@H](Cc2ccccc2)C(=O)NCc2cccc(F)c2)n1	5.51
O=C(Cn1c(SCc2cccc(F)c2F)cc(=O)c2ccccc21)N(Cc1ccc(-c2ccc(C(F)(F)F)cc2)cc1)C1CCN(CCO)CC1	-1.32
O=C(Nc1cccc(-c2ccc(CN3CCC(O)CC3)cc2)c1)c1ccc(Cl)cc1	1.52
CN1CCN(Cc2nc(-c3ccc4c(Nc5ccc(F)c(O)c5)ccnc4c3)cs2)CC1	0.94
COc1ccc(CNC(=O)c2cc3c(=O)n4ccccc4nc3n(CCc3ccccc3)c2=N)cc1	9.96
N=C(N)Nc1ccc(OCCCCCOc2ccc(NC(=N)N)c(Cl)c2)cc1Cl	-2.62
COc1ccc2nccc([C@@H](O)CN3CCC(NCCOc4cccc(C(F)(F)F)c4)CC3)c2c1	0.73
FC(F)(F)c1ccc2[nH]c(-c3ccc(-c4cccc(CNCCc5ccncc5)c4)s3)nc2c1	5.33
CCCCc1cc(N2CCC(NC(C)=O)C2)nc(Nc2ccc(C)cc2)n1 (stereo not given)	5.78
O=C(c1ccc(Br)o1)N1N=C(c2cccs2)CC1c1ccc(Br)cc1 (stereo not given)	3.94
O=C(NC1CC1)c1cnc(N2CCC(Oc3ccc(Cl)cc3)CC2)c(Cl)c1	0.49
COc1cc(N(Cc2ccccc2C)S(=O)(=O)Cc2ccccc2[N+](=O)[O-])c(OC)cc1Cl	3.39
CNC(=O)C1Cc2c([nH]c3c(C)cccc23)C2(N1)C(=O)Nc1ccc(OC(F)(F)F)cc12 (stereo not given)	3.8
CN1CCCC(COc2cc3c(cc2Br)CCN3C(=O)Nc2ccc(-c3ccncc3)c(Cl)c2)C1 (stereo not given)	3.35
O=[N+]([O-])c1ccc(Nc2nc(N/N=C/c3ccc(-c4ccc([N+](=O)[O-])cc4)o3)nc(Nc3ccccc3)n2)cc1	-5.8
Cc1nc(N)nc(N)c1-c1ccc(Br)c(Br)c1	3.4
COC1CCC(C(=O)Nc2ccc(-c3cccc(-c4nc5cccc(C)c5[nH]4)c3)cc2)CC1 (stereo not given)	3.5

Compound	inhibition [%]
N#Cc1cncc(-c2nc3c(N4CCC(N5CCCC5)CC4)cccc3n2CCNCc2ccccc2)c1	3.98
CC(C)(C)c1ccc(CN2CCC(CNC(=O)c3cc(-c4ccccc4C(F)(F)F)cs3)C2)cc1 (stereo not given)	1.21
N[C@@H](Cc1cc(I)c(Oc2ccc(O)c(C(=O)O)c2)c(I)c1)C(=O)O	3.61
CS(=O)(=O)N(c1ccccc1)c1cc(C(=O)N[C@@H](Cc2ccccc2)[C@H](O)CNC2CCCCC2)cc(N2CCCC2=O)c1	0.49
COc1cc(OC)cc(-c2nn(-c3ccc([N+](=O)[O-])cc3C#N)c(=S)n2CC2CCCO2)c1 (stereo not given)	-7.78
CCOc1cc(C)ccc1N(C1CCN(CCCCNC(=O)c2ccc(-c3ccc(C(F)(F)F)cc3)cc2)CC1)S(=O)(=O)c1ccccc1	-0.57
CC(C)(C)NC(=O)COC(=O)c1c2c(nc3ccccc13)C(=Cc1ccc3c(c1)OCO3)CCC2	0.48
COc1ccc2ncc(F)c(CCN3C4CCC3CC(NCc3ccc5c(c3)OCCO5)C4)c2n1 (stereo not given)	79.2
O=C(Nc1ccc(Cn2ncc(N3CCCNCC3)c(Cl)c2=O)cc1)Nc1ccc(OCc2ccccc2)cc1	-1.2
CCc1c(CCNCCCC(C)CCNCCc2ccc(OC)c(OC)c2CC)ccc(OC)c1OC (stereo not given)	1.22
SC(=Nc1ccc(Cl)c(Cl)c1)NN=Cc1ccccn1	-1.58
O=C(/C=C/c1ccc(Cl)c(Cl)c1)NCCCCCN1CC[C@H](NC(=O)c2sc3ccccc3c2Cl)C1	-1.69
CCc1c(CCNCCCCCCNCCc2ccc3c(c2C)OCO3)ccc2c1OCO2	10.6
CC(C)Oc1ccc(N2CCN(CCCCNC(=O)c3ccc(NC(=O)c4ccc(Cl)cc4)cc3)CC2)c(OC(C)C)c1	1.44
CC(=O)N(C)/N=C/[C@H](CCc1ccccc1)NC(=O)[C@H](CC(C)C)NC(=O)c1cccc(OCCN2CCOCC2)c1	8.5
Cc1cnc(C(=O)Nc2cccc(-c3cccc(-c4nc5cc(F)ccc5[nH]4)c3)c2)cn1	5.18
c1ccc(Cn2nnnc2-c2cccc(Nc3ccnc4cc(-c5nccs5)ccc34)c2)cc1	1.96
O=S(=O)(NC1CCN(c2ccnc3cc(Cl)ccc23)C1)c1ccc(C(F)(F)F)cc1 (stereo not given)	0.45
Cc1[nH]c2ccc(NS(C)(=O)=O)cc2c1C1CCN(CCC2CCN(C(=O)/C=C/c3ccc(Cl)c(Cl)c3)CC2)CC1	-1.24
O=C(NC1CCC(CCN2Cc3ccc(Br)cc3C2)CC1)c1cccc(-c2cccnc2)c1 (stereo not given)	-1.16
